Experiments:
Assay type in all cases: functional
[1] = molecular target: Solute carrier family 2, facilitated glucose transporter member 1 (Homo sapiens) (UniProt P11166); assay: ST_JUDE_LEISH: Cytotoxicity at 2uM final concentration against transgenic Leishmania Mexicana promastigotes LmGLUT1 that are glucose transport deficient and complemented with the human glucose transporter GLUT1. Activity is measured by DNA content using SYBR green in vitro
[2] = molecular target: Hexose transporter 1 (Plasmodium falciparum) (UniProt O97467); assay: ST_JUDE_LEISH: Cytotoxicity at 2uM final concentration against transgenic Leishmania Mexicana promastigotes LmPfHT that are glucose transport deficient and complemented with the Plasmodium falciparum hexose transporter. Activity is measured by DNA content using SYBR green in vitro
[3] = molecular target: Glucose transporter (Leishmania mexicana) (UniProt O61059); assay: ST_JUDE_LEISH: Cytotoxicity at 2uM final concentration against transgenic Leishmania Mexicana promastigotes LmGT2 that are glucose transport deficient and complemented with the L. Mexicana glucose transporter 2. Activity is measured by DNA content using SYBR green in vitro

Chain of Solute carrier family 2, facilitated glucose transporter member 1 (Homo sapiens) (P11166 whole entry): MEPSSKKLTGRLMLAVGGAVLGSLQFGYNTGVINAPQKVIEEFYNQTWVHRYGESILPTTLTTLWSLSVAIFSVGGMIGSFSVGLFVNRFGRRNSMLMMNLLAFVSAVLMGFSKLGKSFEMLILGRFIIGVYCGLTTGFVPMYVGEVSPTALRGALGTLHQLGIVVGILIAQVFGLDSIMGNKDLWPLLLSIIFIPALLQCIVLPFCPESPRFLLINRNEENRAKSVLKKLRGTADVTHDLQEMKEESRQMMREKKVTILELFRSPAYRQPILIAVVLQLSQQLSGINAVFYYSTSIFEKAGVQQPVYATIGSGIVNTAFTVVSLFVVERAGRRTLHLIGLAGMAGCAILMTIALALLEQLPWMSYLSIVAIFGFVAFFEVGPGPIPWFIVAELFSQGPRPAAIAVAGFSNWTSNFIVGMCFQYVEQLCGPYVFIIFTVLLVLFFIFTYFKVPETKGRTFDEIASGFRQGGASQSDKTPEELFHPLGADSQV

Compound | inhibition [1] | inhibition [2] | inhibition [3]
CCCCCCCN1CCC(CCNc2ccnc3ccc(OC)cc23)CC1 | 0.51% | 2.47% | 0.79%
Cc1ccc(Cn2c(N3CCC(C(=O)NCc4cccs4)CC3)nc3ccccc32)cc1 | 1.76% | 2.67% | 7.85%
COc1c(C2CCN(CCCCNC(=O)c3ccc(-c4ccc(Cl)cc4)cn3)CC2)ccc2c1CCCC2 | -1.51% | -0.19% | -2.15%
COC(=O)c1ccc(CC(C)NCC(O)c2ccc(C(O)CNC(C)Cc3ccc(C(=O)OC)cc3)cc2)cc1 (stereo not drawn) | -0.44% | 1.69% | 0.96%
Cc1[nH]c(C)c(-c2ccc(Oc3ccc(O)cc3)cc2)c(=O)c1Cl | 3.19% | 1.48% | -5.02%
Cc1cc2ncn(-c3nccc(NCc4ccc(F)c(C)c4)n3)c2cc1C | 4% | 4.86% | 2.52%
COc1ccc(-c2ccc(NC(=O)c3cccc(C#N)c3)cc2)cc1CN1CCN(C)CC1 | 4.33% | 6.51% | 1.6%
CN(C)c1ccnc2ccc(NC(=O)Nc3ccnc4ccccc34)cc12 | 1.93% | 2.58% | 1.09%
O=C(NCCCCN1CCN(c2nsc3ccccc23)CC1)c1ccccc1C(=O)NCCCCN1CCN(c2nsc3ccccc23)CC1 | 2.17% | -0.52% | -0.08%
COc1cccc(Nc2nc(C)cc(NC3CCCC3)n2)c1 | 21.5% | 9.71% | 5.08%
COc1ccc(OC(C)CNC(=O)c2cc([N+](=O)[O-])ccc2-c2ccc(OC)cc2)cc1 (stereo not drawn) | 0.03% | -1.79% | -4.55%
CCN1CCc2c1cc(C(=O)N[C@@H](Cc1ccccc1)[C@H](O)CNC(C)(C)c1cccc(C(F)(F)F)c1)cc2N1CCCCS1(=O)=O | 5.34% | -3.32% | 2.66%
CCn1c(C)c(C)c2cc(C(=O)Nc3ccon3)ccc21 | 1.66% | 1.02% | 0.74%
Cc1cc(-c2ccc3occ(CCN)c3c2)cnc1N | 1.36% | 0.86% | 1.13%
O=[N+]([O-])c1ccc(C=NNc2nc(Nc3ccccc3)nc(Nc3ccccc3)n2)o1 | 13.4% | 18.9% | 2.58%
COc1cc(Cc2cnc(N)nc2N)cc(OCCNC(=O)OCc2ccccc2)c1OC | -1.11% | -1.55% | -1.22%
COc1ccc2nc(C)cc(N/N=C/C=C/c3ccccc3)c2c1 | 5.48% | 7.46% | 3.79%
Cc1cc2nc(-c3ccc(OCC(=O)NCc4cccc(C(F)(F)F)c4)cc3)[nH]c2cc1C | -2.75% | -1.2% | -1.65%

Compound | inhibition [1] | inhibition [2] | inhibition [3]
CC(=O)N/N=C/[C@H](CCc1ccccc1)NC(=O)[C@H](CC(C)C)NC(=O)c1cccc(OCCN2CCOCC2)c1 | 6.39% | 8.07% | 5.79%
COc1ccc(C=NNc2nc(O)cc(-c3ccccc3)n2)cc1OC | 1.33% | -1.28% | -1.28%
CC(C)Nc1cc(C(=O)N[C@@H](Cc2ccccc2)[C@H](O)CNC2CCOCC2)c(F)c(N2CCCCS2(=O)=O)c1 | 6.75% | 5.16% | 4.99%
COc1cc2nc(Nc3ccc4c(ccn4Cc4ccccc4)c3)nc(Nc3ccc4c(ccn4Cc4ccccc4)c3)c2cc1OC | 1.55% | 1.97% | 3.43%
COc1ccc(-c2ccc([N+](=O)[O-])cc2C(=O)NCC(C)Oc2ccc(C(F)(F)F)cc2)cc1 (stereo not drawn) | -0.75% | -1.3% | -3.99%
NC(=O)c1cccc(C(=O)Nc2cccc(-c3csc(-c4nc5ccccc5[nH]4)c3)c2)c1 | 2.68% | 2.2% | 2.09%
COc1ccccc1C(=O)N1CCN(Cc2cccs2)CC1 | 7.76% | 7.28% | 9.06%
COc1ccc2nccc([C@@H](O)CN3CCC(NCCOc4cc(F)cc(F)c4)CC3)c2c1 | 9.84% | 19.3% | 4.32%
CN(C)c1nc(NN=Cc2cc(Cl)ccc2O)nc(Nc2ccc(F)cc2)n1 | 13% | 11% | 10.9%
Cc1n[nH]c2ccc(-c3cc(OC[C@@H](N)Cc4ccccc4)cnc3-c3ccccc3OCc3cccc(F)c3)cc12 | 9.75% | 1.05% | -0.42%
O=C(Nc1nc(-c2ccccn2)cs1)c1ccccc1COc1ccccc1 | -2.49% | 1.21% | -1.57%
COc1ccc2c(c1)[nH]c1c(C=Cc3ccccc3)nccc12 | 6.16% | 5.09% | 3.77%
Cn1nc(C(F)(F)F)c(-c2ccc(Br)cc2)c1NC(=O)Cc1ccccc1F | -1.83% | 3.22% | -2.17%
CCNC(=O)N[C@@H]1CN[C@@H](C#Cc2cc3c(Nc4ccc(OCc5cccc(F)c5)c(Cl)c4)ncnc3s2)C1 | -0.84% | -1.15% | -0.46%
CN1CCN(CC(=O)Nc2cccc(-c3ccc(-c4nc5cc(F)ccc5[nH]4)s3)c2)CC1 | 7.26% | 7.42% | 5.89%
CCCCCN1CCCC1CNS(=O)(=O)c1cccc(C(=O)Nc2cccc(C(F)(F)F)c2)c1 (stereo not drawn) | 6.45% | 6.76% | 5.05%
Cn1ccnc1CNC(=O)c1ccc(-c2cccc(-c3nc4cc(F)ccc4[nH]3)c2)cc1 | -2.64% | 0.96% | 1.38%
CCc1cc2c3c(N)nc(N)nc3ccc2n1C(C)(C)C | 96% | 94.4% | 78.4%

— ChEMBL document CHEMBL3433997, “St. Jude Leishmania screening dataset” (2016)
